Screening results from PubChem.
JMJD2A Tudor: inhibitors of human JMJD2A Tudor domain. AlphaScreen JMJD2A-Tudor / H3K4me3 peptide binding. 390,000 tested, 4.4% active. Potency, µM (highest dose often 114 µM), inactives show at the top dose activity change, negative = inhibition, hits mostly inhibitors. AID 504339; also: % is scaled to controls: 0 for no effect and ±100 for the full control effect; nearly all actives have a fitted effect of over 50% in size
Target sequence (O75164 whole entry, looked up, the tested form may be a part): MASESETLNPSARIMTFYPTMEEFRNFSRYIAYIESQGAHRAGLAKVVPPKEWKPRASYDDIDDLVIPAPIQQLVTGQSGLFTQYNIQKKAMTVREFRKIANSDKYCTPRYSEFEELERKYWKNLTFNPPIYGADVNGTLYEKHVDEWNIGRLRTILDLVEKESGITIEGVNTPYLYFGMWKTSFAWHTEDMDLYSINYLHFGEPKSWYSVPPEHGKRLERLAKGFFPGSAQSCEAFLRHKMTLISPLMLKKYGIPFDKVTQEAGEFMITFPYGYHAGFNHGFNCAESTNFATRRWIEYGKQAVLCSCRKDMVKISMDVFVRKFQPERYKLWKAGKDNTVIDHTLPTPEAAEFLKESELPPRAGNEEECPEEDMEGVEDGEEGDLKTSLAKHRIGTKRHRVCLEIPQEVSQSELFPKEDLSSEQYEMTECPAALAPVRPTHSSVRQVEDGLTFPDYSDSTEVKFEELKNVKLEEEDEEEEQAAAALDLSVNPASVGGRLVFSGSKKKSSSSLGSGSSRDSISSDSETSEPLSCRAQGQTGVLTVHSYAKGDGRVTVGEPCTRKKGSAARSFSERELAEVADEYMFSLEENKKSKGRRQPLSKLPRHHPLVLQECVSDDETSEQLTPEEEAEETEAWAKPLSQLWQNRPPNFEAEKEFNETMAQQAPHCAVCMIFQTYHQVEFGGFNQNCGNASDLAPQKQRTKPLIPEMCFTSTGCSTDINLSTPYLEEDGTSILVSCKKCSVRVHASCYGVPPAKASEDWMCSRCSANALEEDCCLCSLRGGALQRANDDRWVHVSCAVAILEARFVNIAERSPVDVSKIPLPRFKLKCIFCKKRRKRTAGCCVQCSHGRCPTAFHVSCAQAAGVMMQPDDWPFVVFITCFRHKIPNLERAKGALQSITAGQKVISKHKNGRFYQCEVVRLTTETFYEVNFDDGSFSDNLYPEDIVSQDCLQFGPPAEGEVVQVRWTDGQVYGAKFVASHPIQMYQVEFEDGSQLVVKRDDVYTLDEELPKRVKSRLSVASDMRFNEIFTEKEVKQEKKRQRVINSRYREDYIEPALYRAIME
BAZ2B block: BAZ2B (human) inhibition; Q9UIF8; AlphaScreen BAZ2B-H3K14Ac peptide displacement; Potency, µM (top dose mostly 114 µM), inactives show at the top dose activity change, negative = inhibition, most hits filed as inhibitors; 360,000 tested, 4.4% active; also: % is scaled to controls: 0 for no effect and ±100 for the full control effect; nearly all actives have a fitted effect of over 60% in size
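In this displacement format the biotinylated H3(5-23) peptide acetylated at Lys14 serves as ligand at 50 nM, with BAZ2B at 50 nM in PBS pH 7.4 containing 0.01% Tween-20. Donor and acceptor beads are 10 ug/mL final.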
PLK1 PBD inh: inhibitors of human PLK1 polo-box domain binding | P53350 | Plk1 PBD binding of FITC phosphopeptide, fluorescence polarization | Potency, µM, for inactives: max response, negative = inhibition, actives largely listed as inhibitors | 360,000 tested, 2.8% active | AID 720504; also: series mostly up to about 57 µM; % is scaled to controls: 0 for no effect and ±100 for the full control effect; nearly all actives have a fitted effect of over 65% in size
VDR inhibitor: inhibitors of human vitamin D receptor. VDR-SRC2-3 peptide fluorescence polarization, 2 h. Potency, µM, inactives show max response, negative = inhibition, usual class: inhibitors. 400,000 tested, 0.93% active; also: % is scaled to controls: 0 for no effect and ±100 for the full control effect
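Fluorescence polarization assay measuring small-molecule disruption of VDR binding to the coregulator peptide SRC2-3. Compounds were pin-transferred (23 nl) into the reagent mix and incubated 2 h at room temperature before reading.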
G9a block: G9a (human) methyltransferase inhibition | Q96KQ7 | G9a H3K9 monomethylation, AlphaScreen, 2 h | Potency, µM (top dose mostly 102 µM), inactives show at the top dose activity, negative = inhibition, actives largely listed as inhibitors | 350,000 tested, 8.8% active; also: % is scaled to controls: 0 for no effect and ±100 for the full control effect; nearly all actives have a fitted effect of over 75% in size
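G9a (20 nM) preincubated 15 min RT with compounds, then 500 nM biotinylated H3K9 peptide and 20 uM SAM added; 2 h RT reaction. Monomethyl-H3K9 product detected by AlphaScreen with anti-H3K9me1 antibody, streptavidin donor and anti-rabbit IgG acceptor beads.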
HP1b binding inh: HP1-beta chromodomain-methylated histone interaction inhibition | P83916 | AID 540317 | Potency, µM (series often up to 114 µM), for the others: at the highest dose activity change, negative = inhibition, most hits filed as inhibitors | AlphaScreen HP1-beta / biotin-H3K9me3 peptide binding | 390,000 tested, 0.56% active; also: nearly all actives have a fitted effect of over 70% in size
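AlphaScreen: HP1-beta (50 nM) preformed 30 min with biotin-H3(1-18)K9me3 peptide (50 nM) in PBS pH 7.4, 0.01% Tween-20. Compound added for 30 min at RT, then streptavidin donor/nickel chelate acceptor beads (10 ug/mL) for 30 min.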
* marks the source's active call; other numbers are inactive results; ? = inconclusive; · = not tested or not shown; [ ] = another dose, or the depositor's remark. Most compounds without a hit are left out; they make up all but 11% or so of the library. Calls follow the shape of the dose curve; as a rule, active = well fitted curve in the direction sought with a large enough effect; inconclusive = small, poorly fitted or top-dose-only effect, or another doubt; inactive = no such curve, though single readings can be large; an effect the other way counts as inactive or inconclusive. Potency is read from the fitted curve at half-maximal effect.

SMILES	JMJD2A Tudor	BAZ2B block	PLK1 PBD inh	VDR inhibitor	G9a block	HP1b binding inh
Cc1ccc(CNC(=O)CCS(=O)(=O)c2ccc(Br)cc2)cc1	18µM*	?	17µM*	-15%	8.9µM*	7.1µM*
CC(C)Nc1nc(Cl)nc(NN(C)c2nc(N(C)C)nc(N(C)C)n2)n1	-22%	-2%	-15%	-4%	-5%[59 µM]	21%
Cc1ccc(C)c(S(=O)(=O)c2nnn3c2nc(NC(C)C)c2sccc23)c1	-26%	-15%	·	-2%	-29%[59 µM]	13%
O=C(O)CSc1nc2ccccc2n1Cc1ccccc1	89µM*	4%	?	-15%	6%	-2%
Nc1nc2cc(S(=O)(=O)NC3=NCCCCC3)ccc2s1	-22%	-21%	21µM*	?	-21%[12.7 µM]	30%
Nc1nonc1-c1noc(N2CCCCC2)n1	-8%	6%	-4%	-9%	?	17%
Cc1ccccc1Cn1c2ccccc2c2cnn(CC(=O)NCCc3ccccc3)c(=O)c21	-7%	-2%	·	10%	-5%[59 µM]	12%
COc1cccc(/C=C2/Sc3ccc(C(=O)NCCN4CCCCCC4)cc3NC2=O)c1	?	?	-3%	13%	40µM*	5%
CSc1ccc(CN(C)C(=O)c2cc(Cl)c3c(c2)OCCO3)cc1	-17%	?	0%	13%	56µM*	13%
CN(C)CCCN(C(=O)c1cc2cc([N+](=O)[O-])ccc2s1)c1nc2cc3c(cc2s1)OCCO3	?	?	-6%	58%	20µM*	-33%
C#CCOCCOCCOCCNc1nc(N2CCN(C(=O)CCCCCCCCCCNC(=O)Cn3cc(CCCCCN)nn3)CC2)nc(N2CCN(C(=O)CCCCCCCCCCNC(=O)[C@@H](CCSC)n3cc(CCO)nn3)CC2)n1	79µM*	?	-9%	25%	10%[2.33 µM]	?
CCCCCCCn1ccc(=N)cc1	13%	-4%	-1%	21%	6.3µM*	11%
Clc1ccccc1N=C1NN=C(c2cccs2)CS1	-30%	·	-19%	-4%	89µM*	14%
CCOc1ccccc1CN1CCC(O)CC1	5.6µM*	?	-6%	-10%	-24%[12.7 µM]	?
Cc1cc2c(s1)c1cnn(Cc3cc(F)cc(F)c3F)c(=O)c1n2C	-13%	·	·	·	·	·
Cc1cc(/C=C2\SC(=O)N(C)C2=O)c(C)n1-c1ccc(O)cc1	?	50µM*	-15%	?	79µM*	-28%
Cc1ccc(S(=O)(=O)N2CCN(C(=O)CCN3C(=O)c4ccccc4C3=O)CC2)cc1C	-6%	-8%	-5%	-25%	79µM*	10%
Brc1ccc(CN2CCN(Cc3c[nH]c4ccccc34)CC2)cc1	2.2µM*	40µM*	4%	0%	50µM*	22µM*
CCn1c(-c2cc(-c3ccc(C)c(C)c3)nc3ccccc23)n[nH]c1=S	·	?	·	·	40µM*	·
O=C(NC1CCCCC1)c1ccc(CSc2nc3ccncc3n2Cc2ccccc2F)cc1	-20%	-9%	·	6%	-30%[59 µM]	47%
O=c1c2ccccc2nc2n1CCO2	-4%	5%	-10%	-15%	-3%	12%
COc1ccc(S(=O)(=O)c2cc(NS(=O)(=O)c3ccc(Cl)cc3)c(C)c(C)c2O)cc1	-22%	-12%	·	19%	-4%[59 µM]	15%
Cc1cnc2c(C(=O)O)cnn2c1	?	?	-2%	-5%	56µM*	?
CCCn1c(SCC(=O)N2CC(=O)Nc3ccccc32)nc2ccccc21	-20%	8%	?	-26%	32µM*	9%
O=C(NCc1ccccn1)c1ccc(CS(=O)(=O)Cc2ccc(Cl)cc2)o1	-5%	-1%	-5%	-1%	-15%	43%
SMILES	JMJD2A Tudor	BAZ2B block	PLK1 PBD inh	VDR inhibitor	G9a block	HP1b binding inh
CN(C)c1ccc(CNc2ncnc3sccc23)cc1	-35%	-36%	-16%	14%	13µM*	3%
CC1CCCCN1CCCNC(=O)CCCN1C(=O)c2cccnc2Sc2ccccc21 (configuration not stated)	-8%	-8%	-1%	8%	·	19%
COc1ccc(-c2nc(C#N)c(N3CCc4ccccc4C3)o2)cc1OC	?	7.1µM*	-9%	9%	28µM*	-38%
CS(=O)(=O)Nc1ccc(C2=NN(C(=O)c3cccc(F)c3)C(c3cccs3)C2)cc1 (configuration not stated)	-26%	-15%	-6%	-9%	3%	43%
O=C(CCC1N=C2c3ccccc3N=C(SCc3ccc(Cl)cc3)N2C1=O)NCc1cccs1 (configuration not stated)	-9%	0%	·	0%	0%[59 µM]	40%
CCOc1ccc(NC(=O)CN(C)C(=O)c2cc(-c3ccco3)nc3ccccc23)cc1OCC	-3%	·	-5%	3%	·	10%
Cc1nc2c3ccccc3n(CCN3CCCCC3)c2s1	·	-6%	·	·	9%[12.7 µM]	·
Cc1ccc(NC(=O)CCC(=O)NNS(=O)(=O)c2ccc(Cl)cc2)cc1C	-3%	-11%	-6%	-8%	-12%	42%
CC(=O)NN1C(=O)/C(=C\c2ccc(Br)o2)SC1=S	-26%	?	?	-3%	40µM*	?
O=C1CCc2cc(NS(=O)(=O)c3ccc([N+](=O)[O-])cc3)cc3c2N1CCC3	-12%	-31%	-6%	-1%	35µM*	15%
CCN(Cc1ccccc1)C(=O)Cn1ncc2c(=O)oc3ccc(C)cc3c21	-3%	-2%	·	-15%	?	47%
Cc1cn(C2CCCCO2)c(=O)nc1NO (configuration not stated)	89µM*	·	-3%	7%	·	14%
O=C1c2ccccc2C(=O)c2c1oc(C(F)(F)F)c2C(=O)c1ccccc1	?	7.1µM*	-7%	-10%	4µM*	?
Cn1c(CNC(=O)C(Cc2ccccc2)NC(=O)c2cccc(F)c2)cc(=O)n(C)c1=O (configuration not stated)	-30%	1%	27µM*	-10%	1%	6%
O=C(O)c1cc(-c2ccc(/C=N/N3C(=O)C4C5C=CC(C6CC56)C4C3=O)o2)ccc1Cl (configuration not stated)	-8%[11.4 µM]	79µM*	-18%	20%	45µM*	25%
O=C(Nc1cc(C(F)(F)F)ccc1Cl)C(Sc1cccc[n+]1[O-])c1ccccc1 (configuration not stated)	?	-9%	?	-30%	8.9µM*	6%
COc1ccc([C@]23Cc4ccccc4C(O2)c2c(c4ccc(OC)cc4oc2=O)O3)cc1	·	?	·	·	6%[2.33 µM]	·
Cc1ccccc1NC(=O)Nc1ccccc1C(N)=O	-13%	2%	27µM*	-25%	-3%[59 µM]	-7%
